Experiments:
Test in all cases: log2 ratio of Biotin-Ahx-Ub-VS probe labelling (fragment/DMSO); higher = less target engagement (more negative = stronger competition), active = hit call of the paper (q ≤ 0.05, log2 ratio ≤ -1)
Settings in all cases: compound concentration: 200 uM; treatment time: 3 h
USP34 = USP34 (UniProt Q70CQ2)
Summary of the method: (§1)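 HEK293T lysate (495 µg per sample, in Tris/CHAPS/IGEPAL buffer with protease inhibitors) was treated in triplicate with fragment at 200 µM or with DMSO for 3 h. It was then treated with Biotin-Ahx-Ub-VS (0.5 µM final) for 1 h. Labelled DUBs were NeutrAvidin-enriched, digested with LysC and trypsin, and run by diaPASEF LC-MS/MS. Spectronaut label-free quantities were global-median-normalised. Values are average log2 ratios fragment/DMSO by unpaired t-test, using proteins with ≥2 unique peptides.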

USP36 = target: T1, USP36 (UniProt Q9P275)
T1 sequence (whole entry): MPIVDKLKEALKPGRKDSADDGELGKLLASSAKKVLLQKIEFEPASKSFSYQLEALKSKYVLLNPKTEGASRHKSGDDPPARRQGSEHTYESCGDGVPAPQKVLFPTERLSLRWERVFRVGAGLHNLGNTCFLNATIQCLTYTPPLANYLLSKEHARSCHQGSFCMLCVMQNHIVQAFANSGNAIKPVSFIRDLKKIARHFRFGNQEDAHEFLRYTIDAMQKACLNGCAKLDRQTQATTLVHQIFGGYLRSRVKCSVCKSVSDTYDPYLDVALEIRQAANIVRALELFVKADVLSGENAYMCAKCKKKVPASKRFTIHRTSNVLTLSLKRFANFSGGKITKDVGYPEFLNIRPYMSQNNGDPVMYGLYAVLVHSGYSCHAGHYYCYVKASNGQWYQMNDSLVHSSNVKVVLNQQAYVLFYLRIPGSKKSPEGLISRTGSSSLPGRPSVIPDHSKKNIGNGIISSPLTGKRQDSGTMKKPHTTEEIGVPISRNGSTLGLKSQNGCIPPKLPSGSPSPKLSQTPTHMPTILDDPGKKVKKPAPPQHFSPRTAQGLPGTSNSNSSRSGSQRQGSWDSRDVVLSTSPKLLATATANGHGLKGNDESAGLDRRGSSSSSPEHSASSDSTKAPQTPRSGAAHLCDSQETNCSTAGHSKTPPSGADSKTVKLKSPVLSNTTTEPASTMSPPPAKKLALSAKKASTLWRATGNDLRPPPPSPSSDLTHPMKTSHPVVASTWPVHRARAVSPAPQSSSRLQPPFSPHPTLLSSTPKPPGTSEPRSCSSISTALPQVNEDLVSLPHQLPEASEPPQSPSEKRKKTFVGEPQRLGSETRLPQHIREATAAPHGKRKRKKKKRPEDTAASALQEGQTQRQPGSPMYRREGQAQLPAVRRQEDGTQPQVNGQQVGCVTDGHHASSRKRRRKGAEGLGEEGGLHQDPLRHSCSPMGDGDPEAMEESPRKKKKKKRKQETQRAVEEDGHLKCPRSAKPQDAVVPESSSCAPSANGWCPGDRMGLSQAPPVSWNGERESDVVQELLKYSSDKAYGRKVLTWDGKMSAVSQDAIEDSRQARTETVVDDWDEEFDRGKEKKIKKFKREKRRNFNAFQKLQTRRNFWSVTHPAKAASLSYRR
Summary of the method: as §1

USP38 = target: T2, USP38 (UniProt Q8NB14)
T2 sequence (whole entry): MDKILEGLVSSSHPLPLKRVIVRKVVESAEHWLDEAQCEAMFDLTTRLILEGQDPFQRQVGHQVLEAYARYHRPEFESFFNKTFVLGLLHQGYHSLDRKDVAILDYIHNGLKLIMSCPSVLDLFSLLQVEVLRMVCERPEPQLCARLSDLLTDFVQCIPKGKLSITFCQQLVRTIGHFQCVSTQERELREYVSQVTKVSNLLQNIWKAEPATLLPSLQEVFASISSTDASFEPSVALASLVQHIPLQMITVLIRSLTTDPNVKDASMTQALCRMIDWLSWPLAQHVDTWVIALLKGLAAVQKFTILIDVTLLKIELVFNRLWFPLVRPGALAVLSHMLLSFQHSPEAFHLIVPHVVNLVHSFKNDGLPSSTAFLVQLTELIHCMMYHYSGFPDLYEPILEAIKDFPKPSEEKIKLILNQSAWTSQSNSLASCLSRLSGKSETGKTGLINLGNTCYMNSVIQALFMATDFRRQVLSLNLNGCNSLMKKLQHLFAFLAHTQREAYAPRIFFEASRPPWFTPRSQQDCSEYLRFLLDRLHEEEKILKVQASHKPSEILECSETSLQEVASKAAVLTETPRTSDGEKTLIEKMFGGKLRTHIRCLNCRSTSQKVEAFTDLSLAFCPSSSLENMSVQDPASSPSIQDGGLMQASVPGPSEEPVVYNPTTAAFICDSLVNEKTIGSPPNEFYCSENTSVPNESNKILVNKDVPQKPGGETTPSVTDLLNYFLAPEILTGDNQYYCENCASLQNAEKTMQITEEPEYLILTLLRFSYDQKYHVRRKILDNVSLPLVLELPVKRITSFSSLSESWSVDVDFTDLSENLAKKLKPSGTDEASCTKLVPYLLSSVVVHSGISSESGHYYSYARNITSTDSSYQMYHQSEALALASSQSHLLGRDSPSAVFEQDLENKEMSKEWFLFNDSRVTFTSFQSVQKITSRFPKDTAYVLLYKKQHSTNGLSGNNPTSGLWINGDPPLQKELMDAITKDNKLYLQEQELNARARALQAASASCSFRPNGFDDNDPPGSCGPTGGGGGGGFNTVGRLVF
Summary of the method: as §1

USP39 = target: T3, USP39 (UniProt Q53GS9)
T3 sequence (whole entry): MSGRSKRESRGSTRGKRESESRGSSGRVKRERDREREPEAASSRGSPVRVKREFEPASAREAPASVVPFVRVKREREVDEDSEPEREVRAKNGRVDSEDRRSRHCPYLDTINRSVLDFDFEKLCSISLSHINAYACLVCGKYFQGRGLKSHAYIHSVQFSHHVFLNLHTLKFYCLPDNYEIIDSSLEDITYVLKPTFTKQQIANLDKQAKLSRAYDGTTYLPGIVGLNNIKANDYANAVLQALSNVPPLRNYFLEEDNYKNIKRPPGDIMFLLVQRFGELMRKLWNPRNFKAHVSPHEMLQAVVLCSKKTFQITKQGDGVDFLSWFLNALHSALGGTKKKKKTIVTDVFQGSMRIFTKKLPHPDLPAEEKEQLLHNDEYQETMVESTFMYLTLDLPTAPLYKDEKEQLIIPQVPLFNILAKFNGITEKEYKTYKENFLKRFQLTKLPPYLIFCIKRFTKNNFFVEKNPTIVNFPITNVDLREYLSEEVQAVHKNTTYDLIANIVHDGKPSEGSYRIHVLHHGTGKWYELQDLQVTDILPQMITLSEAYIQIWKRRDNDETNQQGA
Summary of the method: as §1

USP4 = target: T4, USP4 (UniProt Q13107)
T4 sequence (whole entry): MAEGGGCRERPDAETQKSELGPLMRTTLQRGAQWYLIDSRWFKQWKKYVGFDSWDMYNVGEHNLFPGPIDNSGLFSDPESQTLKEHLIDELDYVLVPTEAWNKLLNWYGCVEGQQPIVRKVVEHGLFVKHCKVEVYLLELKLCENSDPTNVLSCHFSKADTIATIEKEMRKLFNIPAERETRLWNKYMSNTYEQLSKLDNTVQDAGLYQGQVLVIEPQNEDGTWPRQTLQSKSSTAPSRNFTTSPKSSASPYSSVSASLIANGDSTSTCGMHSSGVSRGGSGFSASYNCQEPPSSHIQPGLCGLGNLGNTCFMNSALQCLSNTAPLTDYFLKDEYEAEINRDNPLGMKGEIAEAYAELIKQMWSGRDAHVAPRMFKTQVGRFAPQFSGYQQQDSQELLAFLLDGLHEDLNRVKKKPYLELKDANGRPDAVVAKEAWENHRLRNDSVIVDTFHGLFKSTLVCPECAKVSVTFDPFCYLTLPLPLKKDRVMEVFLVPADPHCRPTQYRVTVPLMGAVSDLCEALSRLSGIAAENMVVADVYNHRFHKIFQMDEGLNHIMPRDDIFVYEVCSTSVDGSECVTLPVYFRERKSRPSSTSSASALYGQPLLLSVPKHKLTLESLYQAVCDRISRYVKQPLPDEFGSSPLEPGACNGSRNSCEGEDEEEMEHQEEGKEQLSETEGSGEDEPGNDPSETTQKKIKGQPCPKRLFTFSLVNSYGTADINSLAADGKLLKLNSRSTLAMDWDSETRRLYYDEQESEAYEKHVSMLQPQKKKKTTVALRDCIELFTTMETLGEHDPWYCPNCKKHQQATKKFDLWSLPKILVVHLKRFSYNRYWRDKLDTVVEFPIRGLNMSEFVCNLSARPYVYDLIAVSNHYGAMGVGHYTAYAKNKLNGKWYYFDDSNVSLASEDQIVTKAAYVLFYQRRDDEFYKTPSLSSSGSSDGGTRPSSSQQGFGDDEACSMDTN
Summary of the method: as §1

Measured: log2 ratio of Biotin-Ahx-Ub-VS probe labelling

USP34, sequence (Q70CQ2 whole entry, the tested form may be a part): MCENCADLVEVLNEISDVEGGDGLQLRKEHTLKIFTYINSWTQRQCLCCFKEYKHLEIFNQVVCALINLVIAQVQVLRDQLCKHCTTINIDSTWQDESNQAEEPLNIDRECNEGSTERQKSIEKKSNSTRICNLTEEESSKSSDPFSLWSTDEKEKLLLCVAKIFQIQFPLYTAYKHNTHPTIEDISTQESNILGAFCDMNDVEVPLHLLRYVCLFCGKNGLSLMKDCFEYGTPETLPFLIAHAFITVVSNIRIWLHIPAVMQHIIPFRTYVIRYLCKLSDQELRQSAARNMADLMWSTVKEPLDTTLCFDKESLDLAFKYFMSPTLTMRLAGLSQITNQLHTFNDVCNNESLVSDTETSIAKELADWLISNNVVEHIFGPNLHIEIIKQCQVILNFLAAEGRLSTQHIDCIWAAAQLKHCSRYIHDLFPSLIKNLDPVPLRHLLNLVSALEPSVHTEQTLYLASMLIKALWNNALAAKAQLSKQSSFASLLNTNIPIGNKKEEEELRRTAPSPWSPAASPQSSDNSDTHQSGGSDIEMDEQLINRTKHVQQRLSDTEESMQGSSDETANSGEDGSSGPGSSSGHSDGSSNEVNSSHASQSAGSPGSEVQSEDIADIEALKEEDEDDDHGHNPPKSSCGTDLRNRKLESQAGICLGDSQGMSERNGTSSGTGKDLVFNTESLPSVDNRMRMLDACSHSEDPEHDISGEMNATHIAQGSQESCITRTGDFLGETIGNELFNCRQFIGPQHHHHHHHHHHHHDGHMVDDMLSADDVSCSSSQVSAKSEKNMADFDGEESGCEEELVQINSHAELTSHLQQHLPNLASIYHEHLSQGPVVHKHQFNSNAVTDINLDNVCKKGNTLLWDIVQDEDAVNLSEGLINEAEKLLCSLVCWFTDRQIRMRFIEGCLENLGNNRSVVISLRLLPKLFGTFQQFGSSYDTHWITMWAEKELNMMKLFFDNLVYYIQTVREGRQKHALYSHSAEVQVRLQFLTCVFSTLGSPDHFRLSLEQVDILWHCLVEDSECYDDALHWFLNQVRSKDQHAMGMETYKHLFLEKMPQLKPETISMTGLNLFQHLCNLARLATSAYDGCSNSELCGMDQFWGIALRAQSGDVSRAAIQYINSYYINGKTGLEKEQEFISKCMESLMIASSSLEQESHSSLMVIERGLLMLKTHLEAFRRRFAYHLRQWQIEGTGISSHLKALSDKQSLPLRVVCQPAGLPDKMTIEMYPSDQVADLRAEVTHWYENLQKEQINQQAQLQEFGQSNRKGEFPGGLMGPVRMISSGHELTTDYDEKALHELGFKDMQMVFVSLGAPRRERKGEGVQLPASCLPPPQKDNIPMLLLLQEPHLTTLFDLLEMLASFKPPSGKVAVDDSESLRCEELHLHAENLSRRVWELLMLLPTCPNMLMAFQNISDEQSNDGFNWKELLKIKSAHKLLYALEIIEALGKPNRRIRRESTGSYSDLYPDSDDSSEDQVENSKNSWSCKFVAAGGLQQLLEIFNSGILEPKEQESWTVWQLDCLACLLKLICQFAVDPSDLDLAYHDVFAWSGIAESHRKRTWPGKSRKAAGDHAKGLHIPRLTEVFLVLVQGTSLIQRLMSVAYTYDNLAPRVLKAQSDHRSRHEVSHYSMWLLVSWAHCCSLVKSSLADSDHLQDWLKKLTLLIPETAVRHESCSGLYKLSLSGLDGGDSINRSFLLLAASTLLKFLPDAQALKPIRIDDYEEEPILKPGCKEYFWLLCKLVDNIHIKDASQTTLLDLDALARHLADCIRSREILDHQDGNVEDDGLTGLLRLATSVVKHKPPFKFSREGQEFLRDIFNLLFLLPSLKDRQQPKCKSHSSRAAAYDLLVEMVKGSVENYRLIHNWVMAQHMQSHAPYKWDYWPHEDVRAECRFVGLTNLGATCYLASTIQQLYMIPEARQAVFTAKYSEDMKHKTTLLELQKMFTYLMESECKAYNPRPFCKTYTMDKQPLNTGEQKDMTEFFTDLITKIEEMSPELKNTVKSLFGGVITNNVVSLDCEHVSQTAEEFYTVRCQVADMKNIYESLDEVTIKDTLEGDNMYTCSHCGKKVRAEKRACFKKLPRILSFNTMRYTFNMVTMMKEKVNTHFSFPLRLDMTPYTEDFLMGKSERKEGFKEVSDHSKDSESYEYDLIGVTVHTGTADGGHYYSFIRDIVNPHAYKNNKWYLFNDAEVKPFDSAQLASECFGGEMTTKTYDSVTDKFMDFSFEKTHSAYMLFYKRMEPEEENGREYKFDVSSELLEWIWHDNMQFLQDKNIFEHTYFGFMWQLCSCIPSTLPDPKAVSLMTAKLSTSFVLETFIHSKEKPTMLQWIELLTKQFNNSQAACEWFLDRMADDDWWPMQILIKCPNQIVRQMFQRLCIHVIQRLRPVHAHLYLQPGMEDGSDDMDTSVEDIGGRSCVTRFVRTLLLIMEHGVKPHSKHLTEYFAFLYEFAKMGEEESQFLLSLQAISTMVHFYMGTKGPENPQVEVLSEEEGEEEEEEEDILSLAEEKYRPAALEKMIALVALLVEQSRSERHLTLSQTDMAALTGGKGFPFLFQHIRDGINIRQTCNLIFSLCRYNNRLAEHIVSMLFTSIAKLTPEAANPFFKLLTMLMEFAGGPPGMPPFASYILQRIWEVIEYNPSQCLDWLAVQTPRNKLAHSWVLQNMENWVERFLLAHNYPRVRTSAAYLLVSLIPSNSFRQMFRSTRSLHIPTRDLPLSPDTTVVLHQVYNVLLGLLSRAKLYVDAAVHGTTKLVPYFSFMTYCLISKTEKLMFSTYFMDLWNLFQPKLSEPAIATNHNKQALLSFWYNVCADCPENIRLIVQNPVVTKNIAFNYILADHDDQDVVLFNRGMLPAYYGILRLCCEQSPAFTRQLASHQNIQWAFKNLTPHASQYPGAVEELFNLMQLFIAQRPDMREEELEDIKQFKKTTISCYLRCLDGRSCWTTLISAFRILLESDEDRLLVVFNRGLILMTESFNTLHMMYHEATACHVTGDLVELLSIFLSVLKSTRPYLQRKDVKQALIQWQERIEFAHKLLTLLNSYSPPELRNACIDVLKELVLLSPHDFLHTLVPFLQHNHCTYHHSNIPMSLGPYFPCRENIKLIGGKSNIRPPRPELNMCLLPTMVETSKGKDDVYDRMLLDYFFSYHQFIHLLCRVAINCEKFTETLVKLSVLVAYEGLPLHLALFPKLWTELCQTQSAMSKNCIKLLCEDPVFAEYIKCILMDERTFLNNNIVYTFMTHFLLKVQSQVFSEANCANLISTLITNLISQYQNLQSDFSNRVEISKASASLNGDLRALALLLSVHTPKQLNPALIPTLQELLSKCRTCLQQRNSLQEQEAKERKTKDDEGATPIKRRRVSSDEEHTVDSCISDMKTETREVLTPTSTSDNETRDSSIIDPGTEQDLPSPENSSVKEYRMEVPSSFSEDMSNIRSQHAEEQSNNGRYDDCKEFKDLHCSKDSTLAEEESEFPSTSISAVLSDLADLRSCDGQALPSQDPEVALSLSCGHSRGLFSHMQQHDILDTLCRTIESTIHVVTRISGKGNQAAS

O=C(CCl)N1CCOCC1C1CC1 (stereo not given)
inactive: USP34 0.0844 | USP36 -0.0397 | USP38 0.0391 | USP39 0.265 | USP4 -0.101

Reference: the supplement of paper PMC11732987, “Enantioselective OTUD7B fragment discovery through chemoproteomics screening and high-throughput optimisation” (Communications Chemistry, 2025)
